Bioassay records deposited in PubChem BioAssay by National Center for Advancing Translational Sciences (NCATS).
Only some compounds are listed: those with a hit (about 21% of all), similar ones and a draw of the others.
IL1B secr inh – blocks inflammasome-driven IL-1 beta release. AID 743279. THP-1 LPS/ATP IL-1B secretion, AlphaLISA, 16 h; hits give low values. activity change, % at 57.5 µM. actives 4.7% (n = 360,000); in the data active means activity change below about -50%; inconclusive means mostly about -30% to -49%
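THP-1 cells pretreated 1 hr with compounds (up to 57.5 uM final), then stimulated with LPS (250 ng/mL final) plus ATP (1.25 mM final); secreted IL-1B measured by AlphaLISA after 16 hr, decreased signal indicating inhibition.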
D3 ag – D3 dopamine receptor (human) agonism | P35462 | D3R DiscoveRx beta-arrestin cells, luminescence, 90 min | max activation, % | actives 0.58% (n = 410,000) | AID 652048; in the data active means max activation above about 30%
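Agonist-mode cell screen: cells plated at 1500/well and incubated overnight at 37 °C, then exposed to library compounds for 90 min at 37 °C. Detection reagent was added for 30–60 min at room temperature, and luminescence was read.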
ClpP mod – qHTS Assay for Activators of ClpP. actives 1.9% (n = 340,000). Potency, µM (top dose mostly 57.5 µM). AID 651965, 2013. purified B. subtilis ClpP, FRET peptide cleavage, 20 min; active means well fitted falling curve with a large enough effect; inconclusive means small, poorly fitted or top-dose-only effect; inactive means no such curve, though single readings can be large or run the other way; further: the source files actives as falling curves though it sought activators and does not explain the sign; nearly all actives have a fitted effect of over 65% in size
Target sequence (P80244 whole entry, looked up): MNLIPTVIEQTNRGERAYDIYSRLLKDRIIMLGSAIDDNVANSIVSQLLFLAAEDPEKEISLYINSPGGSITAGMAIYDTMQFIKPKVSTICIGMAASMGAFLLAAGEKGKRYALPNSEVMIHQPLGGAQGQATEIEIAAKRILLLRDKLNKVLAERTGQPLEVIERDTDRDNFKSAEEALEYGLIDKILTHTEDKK
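Purified B. subtilis ClpP, 10 microg/mL final in Tris/HCl pH8 with KCl, BSA, glycerol and Tween-20, cleaved an Abz/nitrotyrosine-quenched decapeptide. Fluorescence (ex 320, em 430) was read at 0 and 20 min at room temperature. Delta was normalized to 5.8 microM ADEP and DMSO/no-enzyme controls.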
DT40 TDP1 CPT – DT40-hTDP1 cell growth loss with CPT; chicken DT40 Tdp1-/-;hTDP1 cells + 20 nM CPT, ATP luminescence, 48 h; Potency, µM (titrated, usually from 46.2 µM), hits mostly inhibitors; actives 12% (n = 420,000); AID 686979; further: nearly all actives have a fitted effect of over 55% in size
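Cell growth measured by CellTiter-Glo luminescence after a minimum 48 h, 37 C compound exposure with 20 nM CPT in Tdp1-knockout DT40 cells stably expressing hTDP1, seeded 400/well; qHTS titration format.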
TDP1 cell noCPT – qHTS for Inhibitors of human tyrosyl-DNA phosphodiesterase 1 (TDP1): qHTS in cells in absence of CPT. Potency, µM (titrated, usually from 46.2 µM), usual class: inhibitors. actives 15% (n = 420,000). AID 686978, 2013. DT40 Tdp1-/- hTDP1 cells, no CPT, ATP luminescence, 48 h; further: nearly all actives have a fitted effect of over 55% in size
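DT40 Tdp1-/-;hTDP1 cells, no CPT (DMSO vehicle only), 400 cells/well; compounds pin-transferred; ≥48 hr, 37 °C; CellTiter-Glo 30 min RT dark, luminescence read.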
D3 antag – blocks the human D3 dopamine receptor. P35462. D3R cells, DiscoveRx beta-arrestin luminescence, antagonist mode; hits give low values. max response, negative = inhibition, %. actives 2.5% (n = 360,000). AID 652054; in the data active means max response below about -50%; inconclusive means no clear call, values can overlap the other calls
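Cells plated overnight at 1500 cells/well, then exposed to library compounds with dopamine controls for 90 minutes at 37 degrees C. DiscoveRx reagent added for 30–60 minutes at room temperature; luminescence read, quantitative HTS format.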
Numbers stand for hits; . = inactive; ? = inconclusive; / = no result given; [ ] = another dose, or the depositor's remark. Unless noted, the call rests on the fitted dose curve; in most records, active means well fitted inhibition curve with a large enough effect; inconclusive means small, poorly fitted or top-dose-only effect; inactive means flat fitted curve, though single readings scatter.

SMILES | IL1B secr inh | D3 ag | ClpP mod | DT40 TDP1 CPT | TDP1 cell noCPT | D3 antag
COc1ccccc1CNC(=O)CCCn1c(=O)c2ccccc2n(Cc2ccc(F)cc2)c1=O | / | . | . | 16µM | ? | /
CC1CCCCC1Nc1ncnc2sccc12 (stereo not given) | . | . | / | 18µM | ? | .
Cc1ccccc1OCCCCCCN1CCNCC1 | -74 | . | . | 23µM | 16µM | .
C#CCN1C(=O)S/C(=C/c2cc(C)n(CC)c2C)C1=O | . | . | . | ? | 20.6µM | .
COc1ccc(N2CCN(C(=O)CCn3cnc4onc(-c5ccc(F)cc5)c4c3=O)CC2)cc1 | / | . | . | 23.1µM | ? | /
CCCCN(Cc1ccccc1)S(=O)(=O)c1c(N)n(C)c(=O)n(C)c1=O | . | . | . | . | . | .
O=C1NC(=Nc2ccccc2)S/C1=C\c1cccs1 | . | . | . | ? | ? | .
CC(C)CNC(=O)C1(C)CCCN1C(=O)Cc1cccc2ccccc12 (stereo not given) | . | . | . | 9.2µM | 8.2µM | .
NC(=O)c1ccccc1NC(=O)CN1CCN(Cc2ccc(Cl)cc2Cl)CC1 | . | . | . | ? | 23µM | .
Cc1cc(C)n2c(Nc3ccc(C(C)C)cc3)c(-c3ccsc3)nc2n1 | / | . | . | ? | ? | /
COc1ccc(S(=O)(=O)N2CCSCC2)cc1C(N)=O | . | . | / | ? | . | .
N.N.O=C(O)C1(C(=O)O)CCC1.[Pt] | / | / | / | . | . | /
Cn1c(=O)c2cc(NC(=O)CCc3ccccc3)ccc2n1-c1ccccc1F | . | . | . | 12µM | 13µM | .
CCN1CCN(C/C(C)=C/c2ccccc2)CC1 | . | . | . | . | . | ?
Cc1noc(C)c1COc1ccc(C(=O)N2CCN(S(=O)(=O)c3ccc(F)cc3)CC2)cc1 | . | . | . | ? | . | .
Cc1cc(-c2cccs2)c2c(n1)sc1c(=O)[nH]c(=O)[nH]c12 | . | . | . | 16.4µM | ? | -83.7
O=C(c1cc2ccccc2cc1O)N1CCN(c2ccc([N+](=O)[O-])cc2)CC1 | . | . | . | 29µM | 15µM | .
CCOC(=O)c1ccc(Cl)c(S(=O)(=O)N2CCCC2)c1 | . | . | / | . | ? | .
CCN(CC)C(=O)c1c(NC(=O)c2cccc(C)c2)sc2c1CCC(C)C2 (stereo not given) | / | . | . | 23.1µM | 16.4µM | /
CCCC(=O)NCCc1nc2ccccc2n1CC(=O)c1ccccc1 | . | . | . | . | . | .
Cc1csc(=O)n1CCC(=O)OC(C)C(=O)NCc1ccccc1 (stereo not given) | . | . | / | . | . | .
CC(CNC(=O)C1CCN(Cc2cc3ccccc3n2Cc2ccccc2)CC1)c1ccccc1 (stereo not given) | / | . | . | 23.1µM | 16.4µM | /
COc1ccccc1C1C(C(C)=O)=C(C)N=c2s/c(=C\c3cc(OC)c(OC)c(OC)c3)c(=O)n21 (stereo not given) | . | . | . | 16µM | 21µM | .
COc1ccc(NC(=O)COC(=O)c2ccc(O)cc2)c([N+](=O)[O-])c1 | . | . | / | . | . | .
COc1cccc(OC)c1C(=O)NCCNc1nc2cc(C)cc(C)c2cc1C#N | ? | . | . | ? | ? | .
CC(=O)c1ccc(N2CCN(C(=O)Nc3ccc(C)cc3)CC2)cc1 | . | . | . | ? | ? | .
Cc1ccc(CNS(=O)(=O)c2ccc3c(c2)CCN3C(=O)C2CCC2)cc1 | . | . | . | ? | ? | .
CSc1ccc(C(O)c2ncc(-c3ccc(F)cc3)[nH]2)cc1 (stereo not given) | . | . | . | 29µM | 15µM | .
O=C(CSc1ncnc2sc3c(c12)CCC3)N1CCOCC1 | . | . | / | . | . | .
